Assay results taken from the supplement of paper PMC8975748.
Structures can show the parent of a compound that is named as a salt. ± gives the standard deviation of the averaged measurements.

Legend:
[1] = test system: Saccharomyces cerevisiae BY4741 SeMeCo community; test: mean cell size (pixel area) (pixels); higher = larger cells; details: 10 µM; 24 h; SM minimal medium
Method in brief: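 A Saccharomyces cerevisiae BY4741 community carrying four plasmids, each with a fluorescent marker and each complementing one auxotrophy, was exposed for 24 h to drug at a final 10 µM in SM medium in acoustically predosed 384-well plates. The overnight preculture (OD600 = 1.0) was diluted to OD600 = 0.3 before 70 µl was added per well. Cells were then fixed with paraformaldehyde, imaged by automated confocal microscopy and analysed in Harmony to derive mean cell pixel area per well, averaged over 3 replicates. Same SeMeCo high-content imaging drug screen: Selleck FDA-approved drugs at 10 µM, 24 h in SM medium, 384-well plates, 3 replicates.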

[2] = test system: Saccharomyces cerevisiae BY4741 SeMeCo community; test: z-score of prototroph abundance vs DMSO median; higher = larger share of this subpopulation than in DMSO controls; details: 10 µM; 24 h; SM minimal medium; subpopulation (auxotrophy): Prototroph
Method in brief: (§1)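 Automated confocal microscopy of paraformaldehyde-fixed cells was used to follow a Saccharomyces cerevisiae BY4741 community carrying four plasmids, each restoring one auxotrophy and encoding a distinct fluorescent protein. The community was pre-grown overnight to OD600 1.0, diluted to 0.3, and added at 70 µl to 384-well plates acoustically predosed with library drugs (10 µM final) for 24 h of growth in minimal SM medium. Single-auxotroph fluorescent strains set thresholds and autofluorescence correction, and each subpopulation's abundance was scored as a z-score against the vehicle-well median.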

[3] = test system: Saccharomyces cerevisiae BY4741 SeMeCo community; test: z-score of subpopulation abundance vs DMSO median, subpopulation auxotrophic for M; higher = larger share of this subpopulation than in DMSO controls; details: 10 µM; 24 h; SM minimal medium; subpopulation (auxotrophy): M
Method in brief: as §1

[4] = test system: Saccharomyces cerevisiae BY4741 SeMeCo community; test: z-score of subpopulation abundance vs DMSO median, subpopulation auxotrophic for L; higher = larger share of this subpopulation than in DMSO controls; details: 10 µM; 24 h; SM minimal medium; subpopulation (auxotrophy): L
Method in brief: as §1

[5] = test system: Saccharomyces cerevisiae BY4741 SeMeCo community; test: z-score of subpopulation abundance vs DMSO median, subpopulation auxotrophic for U; higher = larger share of this subpopulation than in DMSO controls; details: 10 µM; 24 h; SM minimal medium; subpopulation (auxotrophy): U
Method in brief: as §1

[6] = test system: Saccharomyces cerevisiae BY4741 SeMeCo community; test: z-score of subpopulation abundance vs DMSO median, subpopulation auxotrophic for H; higher = larger share of this subpopulation than in DMSO controls; details: 10 µM; 24 h; SM minimal medium; subpopulation (auxotrophy): H
Method in brief: as §1

[7] = test system: Saccharomyces cerevisiae BY4741 SeMeCo community; test: z-score of subpopulation abundance vs DMSO median, subpopulation auxotrophic for LU; higher = larger share of this subpopulation than in DMSO controls; details: 10 µM; 24 h; SM minimal medium; subpopulation (auxotrophy): LU
Method in brief: as §1

[8] = test system: Saccharomyces cerevisiae BY4741 SeMeCo community; test: z-score of subpopulation abundance vs DMSO median, subpopulation auxotrophic for LM; higher = larger share of this subpopulation than in DMSO controls; details: 10 µM; 24 h; SM minimal medium; subpopulation (auxotrophy): LM
Method in brief: as §1

[9] = test system: Saccharomyces cerevisiae BY4741 SeMeCo community; test: z-score of subpopulation abundance vs DMSO median, subpopulation auxotrophic for HM; higher = larger share of this subpopulation than in DMSO controls; details: 10 µM; 24 h; SM minimal medium; subpopulation (auxotrophy): HM
Method in brief: as §1

[10] = test system: Saccharomyces cerevisiae BY4741 SeMeCo community; test: z-score of subpopulation abundance vs DMSO median, subpopulation auxotrophic for HU; higher = larger share of this subpopulation than in DMSO controls; details: 10 µM; 24 h; SM minimal medium; subpopulation (auxotrophy): HU
Method in brief: as §1

[11] = test system: Saccharomyces cerevisiae BY4741 SeMeCo community; test: z-score of subpopulation abundance vs DMSO median, subpopulation auxotrophic for HL; higher = larger share of this subpopulation than in DMSO controls; details: 10 µM; 24 h; SM minimal medium; subpopulation (auxotrophy): HL
Method in brief: as §1

[12] = test system: Saccharomyces cerevisiae BY4741 SeMeCo community; test: z-score of subpopulation abundance vs DMSO median, subpopulation auxotrophic for HLU; higher = larger share of this subpopulation than in DMSO controls; details: 10 µM; 24 h; SM minimal medium; subpopulation (auxotrophy): HLU
Method in brief: as §1

[13] = test system: Saccharomyces cerevisiae BY4741 SeMeCo community; test: z-score of subpopulation abundance vs DMSO median, subpopulation auxotrophic for HLM; higher = larger share of this subpopulation than in DMSO controls; details: 10 µM; 24 h; SM minimal medium; subpopulation (auxotrophy): HLM
Method in brief: as §1

[14] = test system: Saccharomyces cerevisiae BY4741 SeMeCo community; test: z-score of subpopulation abundance vs DMSO median, subpopulation auxotrophic for LUM; higher = larger share of this subpopulation than in DMSO controls; details: 10 µM; 24 h; SM minimal medium; subpopulation (auxotrophy): LUM
Method in brief: as §1

[15] = test system: Saccharomyces cerevisiae BY4741 SeMeCo community; test: z-score of subpopulation abundance vs DMSO median, subpopulation auxotrophic for HLUM; higher = larger share of this subpopulation than in DMSO controls; details: 10 µM; 24 h; SM minimal medium; subpopulation (auxotrophy): HLUM
Method in brief: as §1

[16] = test system: Saccharomyces cerevisiae BY4741 SeMeCo community; test: z-score of subpopulation abundance vs DMSO median, subpopulation auxotrophic for UM; higher = larger share of this subpopulation than in DMSO controls; details: 10 µM; 24 h; SM minimal medium; subpopulation (auxotrophy): UM
Method in brief: as §1

[17] = test system: Saccharomyces cerevisiae BY4741 SeMeCo community; test: z-score of subpopulation abundance vs DMSO median, subpopulation auxotrophic for HUM; higher = larger share of this subpopulation than in DMSO controls; details: 10 µM; 24 h; SM minimal medium; subpopulation (auxotrophy): HUM
Method in brief: as §1

| SMILES | mean cell size [1] | z-score of prototroph abundance [2] | z-score of subpopulation abundance [3] | z-score of subpopulation abundance [4] | z-score of subpopulation abundance [5] | z-score of subpopulation abundance [6] | z-score of subpopulation abundance [7] | z-score of subpopulation abundance [8] | z-score of subpopulation abundance [9] | z-score of subpopulation abundance [10] | z-score of subpopulation abundance [11] | z-score of subpopulation abundance [12] | z-score of subpopulation abundance [13] | z-score of subpopulation abundance [14] | z-score of subpopulation abundance [15] | z-score of subpopulation abundance [16] | z-score of subpopulation abundance [17] |
| --- | --- | --- | --- | --- | --- | --- | --- | --- | --- | --- | --- | --- | --- | --- | --- | --- | --- |
| C/C=C\c1ccc(O)c(OC)c1 [Isoeugenol] | 12.02 ± 0.031 | -0.36 | 0.59 | 0.4 | 0.4 | -0.8 | -0.07 | 0.87 | 0.2 | -0.46 | -0.5 | 0.2 | -0.07 | 0.33 | 0.03 | – | – |
| CC(C(=O)O)c1ccc(C(=O)c2cccs2)cc1 (configuration not stated) [Suprofen] | 12.4 ± 0.17 | 0.24 | -0.68 | 0.48 | -0.1 | -0.25 | -0.41 | 0.42 | -0.73 | -0.02 | -0.36 | 0.03 | -0.28 | -0.07 | -0.2 | -0.8 | – |
| O=C(CCCN1CC=C(n2c(=O)[nH]c3ccccc32)CC1)c1ccc(F)cc1 [Droperidol] | – | -0.55 | 0.67 | 0.41 | 0.1 | – | 1.58 | – | 0.2 | -0.11 | 0.21 | -0.09 | 0.63 | 0.57 | 0.59 | 0.62 | -0.23 |
| O=c1ccn(C2CC(O)C(CO)O2)c(=O)[nH]1 (configuration not stated) [2-deoxyuridine] | – | 0.08 | 0.17 | 1.75 | – | – | 0.31 | 0.89 | – | -1.08 | – | 0.49 | 0.54 | 0.23 | 0.04 | -0.82 | -0.27 |
| O=C1OCCN1/N=C/c1ccc([N+](=O)[O-])o1 [Furazolidone] | – | 3.52 | 1.9 | 2.57 | -7.17 | 3.6 | -5.41 | – | 0.39 | – | – | -2.4 | -0.06 | – | -0.24 | -6.39 | -3.95 |
| C[C@H]1COc2c(C3(N)CC3)c(F)cc3c(=O)c(C(=O)O)cn1c23 [Pazufloxacin mesylate] | 12.5 ± 0.28 | -0.35 | -0.46 | 0.31 | 0.53 | 0.02 | 0.86 | -0.18 | -0.36 | 0.48 | -0.07 | 1.38 | -0.08 | -0.3 | 0.08 | -0.02 | – |
| CC1(C)S[C@@H]2[C@H](NC(=O)Cc3ccccc3)C(=O)N2[C@H]1C(=O)O [Penicillin G Sodium] | – | – | -0.8 | -0.1 | 0.06 | -0.3 | 0.16 | – | -1.14 | -0.78 | -0.32 | -0.18 | -0.09 | -0.52 | 1.41 | -0.23 | -0.66 |
| CCN(CC)CCNC(=O)c1cc(Cl)c(N)cc1OC [Metoclopramide] | 12 ± 0.25 | -1.14 | 0.35 | -0.22 | – | – | 0.6 | 0.08 | 0.05 | 1.02 | – | 1.27 | 0.54 | 1.17 | 1.06 | 1.28 | – |
